Reference: the supplement of paper PMC3334620
Whole data set: some 33,000 sequences, median “E-score (-0.5 to 0.5)” near -0.011, cut for the highest 2% near 0.28. What follows is part of a selection rich in the highest values, with near analogues and random picks from the rest.

These sequences were tested against T1, Gcr1 (UniProt P07261) (assay: PBM E-score (8-mer binding enrichment) (E-score (-0.5 to 0.5)); higher = stronger / more preferred TF binding). Details: protein concentration: 100 nM; construct: GST-full length.
T1 sequence: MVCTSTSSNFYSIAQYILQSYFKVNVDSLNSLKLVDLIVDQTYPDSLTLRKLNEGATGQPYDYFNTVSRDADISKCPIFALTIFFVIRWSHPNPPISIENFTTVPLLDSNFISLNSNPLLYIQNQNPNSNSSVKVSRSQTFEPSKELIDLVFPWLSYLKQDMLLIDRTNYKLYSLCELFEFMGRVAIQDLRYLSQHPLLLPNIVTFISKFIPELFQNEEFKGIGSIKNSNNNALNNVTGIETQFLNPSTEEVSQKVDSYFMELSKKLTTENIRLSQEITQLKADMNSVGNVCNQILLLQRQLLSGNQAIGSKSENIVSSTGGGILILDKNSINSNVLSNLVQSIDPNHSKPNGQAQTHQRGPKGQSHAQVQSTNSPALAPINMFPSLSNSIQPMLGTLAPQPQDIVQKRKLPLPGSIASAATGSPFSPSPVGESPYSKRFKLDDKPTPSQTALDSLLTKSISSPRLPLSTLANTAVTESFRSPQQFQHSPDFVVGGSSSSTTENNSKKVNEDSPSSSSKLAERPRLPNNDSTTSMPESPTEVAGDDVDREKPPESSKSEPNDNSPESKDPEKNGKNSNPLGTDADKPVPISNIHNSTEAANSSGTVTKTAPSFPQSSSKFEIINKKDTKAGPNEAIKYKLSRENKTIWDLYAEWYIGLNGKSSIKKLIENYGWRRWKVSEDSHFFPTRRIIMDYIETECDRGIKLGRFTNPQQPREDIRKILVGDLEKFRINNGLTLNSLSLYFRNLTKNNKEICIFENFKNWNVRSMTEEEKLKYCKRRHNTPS
Outline: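 GST-tagged yeast TFs (full-length or DNA-binding domain) were made by PURExpress in vitro transcription/translation and applied at about 100-200 nM to universal all-10-mer Agilent arrays. The arrays were made double-stranded by primer extension, on fresh or once-stripped slides. Bound protein was detected with fluorescent anti-GST, and scans were normalised with masliner. Each ungapped eight-base word, pooled with its reverse complement, received an E-score (modified Wilcoxon-Mann-Whitney statistic) from the Universal PBM Analysis Suite.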

Sequence | PBM E-score
TATGCCCA | -0.14
CGACGCGC | 0.0401
CACAGCTA | -0.0538
CCAGCTTC | 0.333
AGGAGCCA | 0.214
CGGATCCC | 0.341
GCACCACC | -0.0802
TCCAAAGA | 0.0425
AAGGTAAA | 0.0141
CAGGAAGG | 0.184
CTATGCGA | -0.14
ACAGGATC | 0.197
TCCAAAAA | 0.253
GTCCACGA | -0.0295
AGACGAAT | 0.0336
GCGGCGCA | -0.064
CCACTAAG | 0.374
ACTCTAGG | -0.0525
ACTACAAC | 0.0309
ATATCCTC | -0.118
ATTACAGC | -0.134
TATCCCCA | 0.052
AGACGCTC | 0.185
CCCAATAA | 0.0668
ATCCAAAC | -0.03
CATGCCTA | -0.112

Sequence | PBM E-score
GAACCCGA | 0.195
TAACCATA | 0.0179
AACCTGCA | -0.0327
CGGCCCTA | -0.253
ACTTCCCA | 0.0658
ATAGCTGA | -0.0965
GGTGTTCA | 0.106
GGATCCAC | 0.302
CGGCGCCG | 0.113
GAAAGAGA | -0.038
TGGAACCA | 0.357
TACAGGTA | 0.0633
GCACGCTA | -0.0819
ACGTAGCA | -0.079
TGGGCAAA | -0.213
CATCCAAA | 0.298
GAGCGAAC | -0.28
GAATGGCA | -0.0438
CACGCAGC | 0.295
CAGCTTCC | 0.457
CGGCGCCA | 0.308
CCATACTA | 0.0399
GACCACAA | 0.0254
CGCTGCCC | 0.164
AGCCAAGC | -0.0873
CACGAAGC | 0.311

Sequence | PBM E-score
TGAGCCCA | 0.0335
ACCTGTAG | 0.135
CGTATAAC | 0.269
CCAGCCAC | 0.0313
AGGTTGCC | 0.28
CAAGCCGA | -0.038
AGCCACAA | 0.15
ATTCAGGA | 0.282
TAATTGAA | 0.228
AGGGAACC | 0.203
ATACTAGA | 0.0992
ACACAAAA | 0.141
AACTTCCA | 0.349
CAAGTGGC | 0.146
ATACGAAT | 0.113
ACATCCCA | 0.0139
CAGGATGC | 0.446
CCACTACC | 0.125
CCCTTCCG | -0.286
AATACTGT | 0.0108
TGATTCCA | 0.0933
CTGGATGA | 0.0353
AGGGAATA | 0.0244
AAAAAGCT | -0.183
GGACTCCA | 0.345
TTCGCCAA | 0.0203

Sequence | PBM E-score
TCTGCCAA | 0.00421
CGCCAAAG | 0.0195
CGCATCTA | 0.204
CTAGTGGA | 0.298
AGCTAGAG | -0.226
GCGCTAAA | 0.232
GTTCCAAA | 0.302
CCCGGATC | 0.256
ATACCGGG | 0.208
CACCAGAA | 0.15
CAAAATTG | 0.0415
AGTTGCAA | -0.105
AAAAGGAC | 0.0425
CAAGCGGA | -0.137
AAGAGGCG | 0.0559
AAAGTGGC | 0.295
AAGAAAAT | 0.304
CAGCTTCA | 0.0949
ACGCGCCA | 0.196
AAGTGGTG | 0.281
GGTGGAAC | 0.0244
CCCCAAGC | -0.00278
GCTTCCCA | 0.386
